# Laboratory results taken from PubChem BioAssay AID493045 (Broad Institute, 2011).
# Entries with a potency or affinity are not part of this list. Calls of active or inactive are those of the source.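 How the source made its calls: active means viability loss with fitted half-maximal dose at or below ten times the top valid dose; inconclusive means flat loss of 30 to 70 percent, or a poor fit; inactive means flat within 30 percent, weak potency, or rising signal.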
# Test: HRAS-V12 fibroblast viability reduction – cell-based, Alamar Blue, dry powder, Ras selective lethality project, primary screen (AID 493045)
# Settings: BJeLR (HRASV12) fibroblasts viability, 48 h; series mostly up to 45 µM
row,SMILES,outcome
1,COc1ccc(N(C(=O)CSc2ncccn2)C(C(=O)NCCc2ccccc2)c2cccs2)cc1Cl (stereo unspecified),inactive
2,COc1ccc(N(C(=O)CO)C(C(=O)NCCc2ccccc2)c2cccs2)cc1Cl (stereo unspecified),inactive
3,CCC(=O)N(c1ccc(OC)c(Cl)c1)C(C(=O)NCCc1ccccc1)c1cccs1 (stereo unspecified),inactive
4,COc1ccc(N(C(=O)[C@@H](C)Cl)C(C(=O)NCCc2ccccc2)c2cccs2)cc1Cl (stereo partly specified),inactive
5,COCC(=O)N(c1ccc(OC)c(Cl)c1)C(C(=O)NCCc1ccccc1)c1cccs1 (stereo unspecified),inactive
6,O=C(c1[nH]ncc1[N+](=O)[O-])N1CCN(C(c2ccccc2)c2ccccc2)CC1,inactive
